Assay outcomes: PubChem BioAssay, National Center for Advancing Translational Sciences (NCATS)
IL-1B inflam inh: inhibitors of inflammasome signaling (IL-1 beta secretion); THP-1 LPS/ATP IL-1B secretion, AlphaLISA, 16 h; hits give low values; activity change, % at 57.5 µM; 4.7% of 360,000 active; in the data active = activity change below about -50%; inconclusive = mostly about -30% to -49%
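THP-1 cells pretreated 1 hr with compounds (up to 57.5 uM final), then stimulated with LPS (250 ng/mL final) plus ATP (1.25 mM final); secreted IL-1B measured by AlphaLISA after 16 hr, decreased signal indicating inhibition.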
LDHA block: LDHA (human) enzyme inhibition; P00338; purified LDHA, NADH/diaphorase-resazurin fluorescence; hits give low values; activity change, % (values are at about 110 or 230 µM); 0.15% of 480,000 active; AID 1347041; in the data active = activity change below about -30%; inconclusive = mostly about -25% to -30%;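 note: plate controls were DMSO wells for no effect and wells without enzyme for full effect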
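Human LDH5 at 2 nM final in Tris HCl pH 7.4 with 0.06 mM NADH and 0.2 mM pyruvate, reacted 5 minutes at room temperature. Remaining NADH coupled via diaphorase/resazurin; resorufin fluorescence read at 0 and 20 minutes, normalized to enzyme-free and DMSO wells.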
RORgamma inh: ROR gamma (mouse) transcription inhibition | 5.4% of 310,000 active | Potency, µM (highest dose often 53.6 µM), for inactives: top-dose activity change, negative = inhibition, hits mostly inhibitors | Drosophila S2 Gal4-RORgamma UAS-luciferase reporter, 20 h; note: potency is the fitted concentration of half-maximal effect; nearly all actives have a fitted effect of over 60% in size
Target sequence (P51450 whole entry, looked up, the tested form may be a part): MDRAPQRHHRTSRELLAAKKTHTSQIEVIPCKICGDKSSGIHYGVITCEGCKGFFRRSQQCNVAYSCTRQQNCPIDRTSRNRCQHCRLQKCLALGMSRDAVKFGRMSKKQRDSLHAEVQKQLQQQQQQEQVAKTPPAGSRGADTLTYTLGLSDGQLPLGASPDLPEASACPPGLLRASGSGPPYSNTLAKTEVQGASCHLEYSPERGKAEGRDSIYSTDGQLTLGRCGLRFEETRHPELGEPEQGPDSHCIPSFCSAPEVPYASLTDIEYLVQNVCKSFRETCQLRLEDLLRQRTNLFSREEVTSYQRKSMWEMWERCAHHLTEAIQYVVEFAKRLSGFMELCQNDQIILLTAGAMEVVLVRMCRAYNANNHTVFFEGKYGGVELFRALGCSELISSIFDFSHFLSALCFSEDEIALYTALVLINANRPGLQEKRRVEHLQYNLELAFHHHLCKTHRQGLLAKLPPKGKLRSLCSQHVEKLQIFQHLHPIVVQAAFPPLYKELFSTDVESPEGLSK
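Drosophila S2 cells stably expressing Gal4-DBD/mouse RORγ fusion under metallothionein promoter plus UAS-luciferase; compound 1 h, then 700 uM CuSO4 induction for 20 h at ambient temperature; inhibition read as reduced luminescence.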
Gal4-VP16 FLuc: inhibits Gal4-VP16 luciferase reporter, ROR gamma counter-screen; Drosophila S2 Gal4-VP16 UAS-luciferase, luminescence, 20 h; Potency, µM (top dose mostly 53.6 µM), for inactives: top-dose activity, negative = inhibition, actives largely listed as inhibitors; 3.5% of 310,000 active; AID 2546;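 note: Gal4-VP16 expression switched on by copper sulfate through the metallothionein promoter; potency is the fitted concentration of half-maximal effect; nearly all actives have a fitted effect of over 50% in size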
TDP1 cell noCPT: qHTS for Inhibitors of human tyrosyl-DNA phosphodiesterase 1 (TDP1): qHTS in cells in absence of CPT; DT40 Tdp1-/- hTDP1 cells, no CPT, ATP luminescence, 48 h; Potency, µM (highest dose often 46.2 µM), for the others: at the top dose activity change, negative = growth inhibition, actives largely listed as inhibitors; 15% of 420,000 active; note: potency is the fitted concentration of half-maximal effect; nearly all actives have a fitted effect of over 55% in size
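Camptothecin absent (DMSO only). Human TDP1-complemented DT40 knockout cells, 400 cells/well, 37 °C for minimum 48 hr; ATP measured via CellTiter-Glo, 30 min dark incubation, luminescence.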
TDP1 cell CPT: DT40-hTDP1 cell growth loss with CPT | chicken DT40 Tdp1-/-;hTDP1 cells + 20 nM CPT, ATP luminescence, 48 h | Potency, µM (top dose mostly 46.2 µM), inactives show top-dose activity change, negative = growth inhibition, actives largely listed as inhibitors | 12% of 420,000 active | AID 686979; note: potency is the fitted concentration of half-maximal effect; nearly all actives have a fitted effect of over 55% in size
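Chicken DT40 Tdp1-/- cells stably complemented with human TDP1 were seeded at 400 cells/well in medium containing 20 nM camptothecin, exposed to pin-transferred compounds, and grown at 37 °C for at least 48 hr. Viability was read as ATP luminescence.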
* = called active by the depositor; u = inconclusive; x = not tested or not shown; ! = not active in a repeat; [ ] = another dose, or the depositor's remark. Rows were chosen to be rich in hits. Some 18% of all compounds tested hit in one or more screens of this group. Unless noted, calls come from the whole dose curve; as a rule, active = well fitted curve in the direction sought with a large enough effect; inconclusive = small, poorly fitted or top-dose-only effect, or another doubt; inactive = no such curve, though single readings can be large; an effect the other way counts as inactive or inconclusive. Unless noted, % is set by controls: 0 for no effect and ±100 for the full control effect.

SMILES	IL-1B inflam inh	LDHA block	RORgamma inh	Gal4-VP16 FLuc	TDP1 cell noCPT	TDP1 cell CPT
Cc1c(C(=O)Nc2ccc(S(=O)(=O)N(C)C3CCN(C)CC3)cc2)oc2c(Cl)cccc12	-96.1*	-9.1	x	x	u	u
CCCOc1ccc(CNC(=O)c2ccc(-n3c(C)cc4c3CCC(C)C4)cc2)cc1 (stereo not drawn)	x	15.3	x	x	u	u
C/C(=N\NC(=O)c1cc2ccccc2cc1O)c1ccc(C)o1	16.6	6.9	8.91µM*	u	14.6µM*	18.4µM*
CCc1cc2ccc(C)cc2nc1SCC(=O)N1CCN(C(=O)c2ccco2)CC1	u	-6.5	-13.5%	5.2%	18.4µM*	u
Cc1cc(C)cc(NC(=O)CSc2nnc(-c3ccc(S(=O)(=O)N4CCCC4)cc3)o2)c1	0.0	-1.1	-17.4%	9.5%	-14.4%	-22.3%
COc1cc(C2Nc3cc(C)c(C)cc3NC3=C2C(=O)CC(C)(C)C3)ccc1O (stereo not drawn)	x	-0.2	x	x	x	x
O=C(CCS(=O)(=O)c1ccccc1)N(Cc1cccnc1)c1nc2ccc(Cl)cc2s1	x	4.5	x	x	13µM*	5.8µM*
CC(O)CNS(=O)(=O)c1ccc(Cl)c(C(=O)O)c1 (stereo not drawn)	x	-2.3	x	x	x	x
Cc1cc(O)c(C=Nc2ccc(N3CCOCC3)cc2)c(C)c1Cl	46.8	-3.9	40.7%[1.91 µM]	-3.9%	u	24.5%
Clc1ccccc1OCCn1cnc2ccccc21	-21.1	-11.5	8.2%	6.1%	-22.3%	-18.0%
COCc1nn2c(=O)c(NC(=O)c3ccc(F)cc3)cnc2s1	x	4.0	x	x	x	x
Cc1ccccc1C(=O)Oc1c(Sc2ccccc2)c(C)nn1C(C)(C)C	x	-2.9	x	x	14.6µM*	u
Cc1cc(=O)oc2cc(OCC(=O)NC(=O)NC3CCCC3)ccc12	x	5.3	x	x	x	x
CC1(C)C2CCC1(C(=O)Nc1cccc(C(F)(F)F)c1)c1nc(C#N)c(C#N)nc12 (stereo not drawn)	x	7.5	x	x	x	x
O=C(N[C@@H](Cc1ccccc1)C(=O)N1CCN(S(=O)(=O)c2ccc(F)cc2)CC1)c1ccco1	6.4	-4.8	x	x	20.6µM*	14.6µM*
CCCCNC(=O)c1nc(C2CCN(S(=O)(=O)c3c(OC)cccc3OC)CC2)oc1-c1ccccc1	-18.7	-2.1	x	x	9.2µM*	11.6µM*
Cc1ccc(S(=O)(=O)c2nc(S(C)(=O)=O)sc2N(C)Cc2ccccc2)cc1	x	1.6	x	x	20.6µM*	u
O=C(CN1CCN(S(=O)(=O)c2ccc(Br)cc2)CC1)N/N=C/c1ccc(Cl)c([N+](=O)[O-])c1	-90.2*	1.9	u	-18.0%	18.4µM*	u
CCN1C(=O)c2cccc3c(S(=O)(=O)N(C(=O)c4cccnc4)c4ccc(OC)cc4)ccc1c23	38.5	1.9	-36.0%	u	11.6µM*	u
O=C(Cn1ccccc1=O)c1ccc(Cl)cc1	-17.1	-1.4	0.2%	-0.1%	7.7%	2.4%
COc1ccc(-c2noc(C3CCCN(C(=O)c4c(F)cccc4F)C3)n2)cc1OC (stereo not drawn)	-16.7	-3.3	-7.5%[1.91 µM]	u	u	u
CN(C)c1ccc(O)c2c1C[C@H]1C[C@H]3[C@H](N(C)C)C(=O)C(C(N)=O)=C(O)[C@@]3(O)C(=O)C1=C2O	x	x	x	x	21.1µM*!	6.51µM*
COc1cccc(NC(=O)C2(C)CCN2Cc2ccccc2OC(F)F)c1 (stereo not drawn)	-12.9	3.4	x	x	16.4µM*	20.6µM*
Cc1cc(NC(=O)C(C)OC(=O)/C(=C/c2cccs2)c2cccs2)on1 (stereo not drawn)	x	6.8	x	x	x	x
CCCCCCOc1ccc(CNCc2cc(OC)c(OC)cc2OC)cc1	x	-13.8	x	x	x	x
SMILES	IL-1B inflam inh	LDHA block	RORgamma inh	Gal4-VP16 FLuc	TDP1 cell noCPT	TDP1 cell CPT
S=c1nc2ccccc2c2nc(-c3ccccc3)[nH]n12	25.7	-7.9	0.0891µM*	0.355µM*	9.2µM*	20.6µM*
Cc1cccc2c(C(=O)N3CCN(C(=O)c4ccco4)CC3)cc(-c3cccc(Br)c3)nc12	-71.2*	-3.8	u	u	u	u
COCCn1c(=S)[nH]c2cc(C(=O)N3CCN(C4CCCCC4)CC3)ccc2c1=O	23.8	-5.8	x	x	u	u
Cc1cccc(C)c1Nc1c(-c2ccsc2)nc2ccccn12	x	0.3	x	x	5.8µM*	7.31µM*
CCOc1ccc(C(=O)NC(=S)Nc2cccc(NC(=O)c3ccco3)c2)cc1[N+](=O)[O-]	u	-3.9	6.31µM*	7.08µM*	14.6µM*	u
Cc1cc(N2CCN(c3ccccc3)CC2)nc(NCc2ccccc2)n1	20.1	u	-2.6%	-4.0%	16.4µM*	20.6µM*
COc1ccccc1S(=O)(=O)NCc1ccc(C(=O)Nc2ccc(N3CCCCC3)cc2)cc1	x	-4.6	x	x	x	x
Clc1cccc(-c2cc3nc4c(c(N5CCNCC5)n3n2)CCCC4)c1	x	x	-9.1%	-1.4%	x	x
Cc1cc(C)n2c(Nc3c(C)cccc3C)c(-c3ccccn3)nc2n1	182.9	2.0	x	x	7.31µM*	5.8µM*
O=C(OCC(=O)N1CCN(S(=O)(=O)c2ccccc2)CC1)c1ccc([N+](=O)[O-])o1	-10.8	-0.6	-15.8%	4.0%	-16.6%	-27.9%
Cc1ncc(CO)c(/C=N/Nc2ccc(C(F)(F)F)cn2)c1O	62.7	2.9	u	15.8µM*	3.66µM*	4.11µM*
CCOC(=O)/C(C#N)=C1/C=C(C)NC(c2ccccc2O)=N1	-63.9*	-18.0	u	u	20.6µM*	14.6µM*
CC(C)CN1C(=O)C(=O)N(Cc2ncc(-c3ccc(Cl)cc3)o2)C1=O	x	-0.6	x	x	x	x
CCOC(=O)c1[nH]c2ccc(F)cc2c1NC(=O)CCN1CCOCC1	7.3	-12.3	26.8%	6.9%	12.5%	4.3%
O=C(Nc1ccc(N2CCOCC2)c(Cl)c1)c1cccnc1	-15.4	-5.6	12.0%	17.5%	-7.1%	-25.8%
CCOC(=O)c1ccc(NC(=O)CCc2nc(-c3cccc(C)c3)no2)cc1	u	5.6	7.9%	-12.0%	16.4µM*	u
CCOC(=O)/C(=C/C=C(\C1=CCCCC1)N(CC)CC)C(C)=O	x	-0.3	x	x	x	x
O=C(Cn1ccc2cc(Cl)ccc21)NCc1ccccc1	x	5.8	x	x	x	x
COc1ccc(CNc2nc(-c3ccccc3)nn2C(=O)c2ccc(C)cc2)cc1	x	-3.9	x	x	x	x
CCOC(=O)c1c(NC(=O)c2nn(CC)cc2Br)c(C#N)cn1-c1ccccc1	u	-4.0	14.7%	-7.9%	20.6µM*	u
O=S(=O)(c1ccc(F)cc1)N1CCN(c2nc(-c3ccccc3)nc3ccccc23)CC1	x	-3.1	x	x	12.6µM*	u
